Screens (PubChem BioAssay)
Shown are actives, neighbours in structure and some others; about 14% of the full set was active somewhere.
Giardia FBPA inh = qHTS Assay for Inhibitors of Fructose-1,6-bisphosphate Aldolase from Giardia Lamblia; purified Giardia FBPA; 0.71% of 290,000 active; A8B2U2; Potency, µM (doses to about 59.6 µM), hits mostly inhibitors; note: nearly all actives have a fitted effect of over 55% in size
Target sequence (A8B2U2 whole entry, looked up): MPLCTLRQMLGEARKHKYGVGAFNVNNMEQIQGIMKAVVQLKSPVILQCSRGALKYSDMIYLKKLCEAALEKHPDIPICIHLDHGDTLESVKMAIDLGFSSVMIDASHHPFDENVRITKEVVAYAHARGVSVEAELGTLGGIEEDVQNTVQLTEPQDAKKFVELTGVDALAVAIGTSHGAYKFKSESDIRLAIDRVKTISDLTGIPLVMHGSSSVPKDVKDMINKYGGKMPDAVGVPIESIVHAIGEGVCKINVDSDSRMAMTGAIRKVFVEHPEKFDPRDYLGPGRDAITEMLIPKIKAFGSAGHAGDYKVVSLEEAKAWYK
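Giardia FBPA (40 nM reagent) was preincubated 10 min at RT with compound (up to 57.5 uM final), then substrate plus GAPDH/TPI/NAD/arsenate coupling system with diaphorase/resazurin was added; resorufin fluorescence (525/598 nm) was read after 20 min.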
Sm TGR inh = qHTS Assay for the Inhibitors of Schistosoma Mansoni Peroxiredoxins; purified TGR, DTNB reduction, TNB absorbance 405 nm; Schistosoma mansoni thioredoxin glutathione reductase (TGR), Q962Y6; 3% of 360,000 active; Potency, µM (titrated, usually from 114 µM), most hits filed as inhibitors; note: nearly all actives have a fitted effect of over 60% in size
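TGR 20 nM + NADPH 100 uM (dispensed conc.), cpd preinc 15 min RT; start with NADPH (500 uM addition) then DTNB (15 mM addition). Kinetic TNB absorbance, 405 nm filter. Four-parameter Hill fit across titration.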
HCMV inh = qHTS Assay for inhibitors of the human cytomegalovirus (HCMV). HFF cells, HCMV-luciferase reporter, 72 h; hits give low values. activity change, negative = inhibition, % at 57.5 µM. 4.5% of 410,000 active; in the data active = activity change below about -60%; inconclusive = no clear call, values can overlap the other calls; inactive = above about -39%
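Two-dose cell screen: HFF monolayers treated with compounds and infected with luciferase-expressing HCMV at 1 PFU/cell, 72 h at 37C, then lysed for luciferase measurement.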
Pf growth 96h = Primary qHTS for delayed death inhibitors of the malarial parasite plastid, 96 hour incubation; P. falciparum luciferase reporter growth, 96 h; Potency, µM (doses to about 28.7 µM), hits mostly inhibitors; 6.9% of 320,000 active; AID 504834, 2011
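P. falciparum expressing integrated firefly luciferase grown in erythrocytes (2% hematocrit, 0.05% parasitemia final) with compounds for 96 hours at 37 C, 5% CO2. Growth inhibition read as loss of luminescence after adding luciferase detection reagent.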
Pf growth 48h = Primary qHTS for delayed death inhibitors of the malarial parasite plastid, 48 hour incubation. P. falciparum luciferase growth in erythrocytes, 48 h. Potency, µM (highest dose often 28.7 µM), hits mostly inhibitors. 5.9% of 310,000 active
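Read-out is firefly luciferase luminescence from an integrated reporter in P. falciparum, so falling signal marks reduced parasite growth. Infected erythrocytes were at 2% hematocrit and 0.1% parasitemia (final) in Albumax-supplemented RPMI 1640.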
A number is an active result; i = inactive; ? = inconclusive; nt = not tested or not shown; ! = a repeat was not active. Unless noted, calls come from the whole dose curve; as a rule, active = well fitted curve in the direction sought with a large enough effect; inconclusive = small, poorly fitted or top-dose-only effect, or another doubt; inactive = no such curve, though single readings can be large; an effect the other way counts as inactive or inconclusive.

SMILES	Giardia FBPA inh	Sm TGR inh	HCMV inh	Pf growth 96h	Pf growth 48h
C[C@H](CO)N1C[C@H](C)[C@@H](CN(C)S(=O)(=O)c2cn(C)cn2)Oc2c(NC(=O)Nc3ccc4c(c3)OCO4)cccc2C1=O	nt	nt	i	nt	nt
COC(=O)c1cc(OC)c(OC)cc1NC(=O)CCc1ccc(C)o1	i	i	i	i	10µM
CCCCN(C(=O)CSc1nn(-c2ccc(F)cc2)c(=S)s1)c1c(N)n(CCCC)c(=O)[nH]c1=O	nt	i	i	13µM	?
O=C(NC1CCCC1)C1c2ccccc2OCC(=O)N1CCCN1CCOCC1 (centres undefined)	nt	nt	i	nt	nt
COc1ccc(CCN(C)Cc2cccc3ccccc23)cc1OC	?	i	i	i	?
CC(C)(C)c1ccc(S(=O)(=O)N2CCN(CC(=O)N3CC(=O)Nc4ccccc43)CC2)cc1	nt	?	i	?	12µM
O=C(N/N=C/c1cc([N+](=O)[O-])ccc1O)C12CC3CC(CC(C3)C1)C2	i	i	i	i	8.3µM
COc1ccccc1CNC(=O)Cn1cccc1	i	i	i	i	i
CC1=C(C(=O)N2CCCCCC2)CC(CC(=O)NCC2CCCCC2)C(=O)N1CCCN1CCCC1=O (centres undefined)	nt	nt	i	nt	nt
CCc1ccc(NC(=O)CSc2ccnc(=O)[nH]2)cc1	nt	i	i	nt	nt
CCCCCCC(=O)N(O)C1CC(=O)N(c2ccc(Cl)cc2)C1=O (centres undefined)	i	0.562µM	i	10.4µM	4.15µM
COc1cc2cc(C(c3nnnn3Cc3ccc(F)cc3)N3CCCCCC3)c(=O)[nH]c2cc1OC (centres undefined)	i	?	i	?	?
CN(C)CC(NC(=O)c1cccc(S(=O)(=O)Nc2ccc3c(c2)OCO3)c1)c1ccccc1 (centres undefined)	nt	?	i	4.1µM	?
CC(=O)NC(c1ccccc1)c1nc(-c2cccc(CO)c2)cs1 (centres undefined)	nt	nt	i	nt	nt
CCOCCCn1c(SC(C)C(=O)NCC2CCCO2)nc2sc(C)c(C)c2c1=O (centres undefined)	nt	i	i	?	?
Cc1nn(Cc2ccccc2Cl)c2sc(C(=O)Nc3nccs3)cc12	i	i	?	?	?
Cc1cc(SCC(=O)NCCCN2CCCC2=O)nc2ccccc12	nt	i	i	i	i
CC1Cc2cc(S(=O)(=O)N(C)c3ccc(Br)cc3)ccc2N1C(=O)C1CC1 (centres undefined)	nt	i	?	nt	nt
CCCCCCC(=O)N(O)C1CC(=O)N(c2ccc(C)cc2)C1=O (centres undefined)	i	0.562µM	i	?	nt
COCCCNC(=O)C1CCN(c2cc(C)nc3c(-c4ccc(OC)c(OC)c4)c(C)nn23)CC1	nt	i	i	nt	nt
COc1cccc([C@@H]2Oc3ccc(Br)cc3C(=O)[C@H]2O)c1	i	nt	nt	nt	nt
Cc1ccc([N+](=O)[O-])cc1NC(=S)NCCc1ccccc1	nt	i	i	13µM	i
Nc1ccc2nc(C3CCCCC3)[nH]c2c1	?	i	i	i	i
CC(=O)c1ccc(N2CCN(S(=O)(=O)c3ccc4c(c3)CC(C)N4C(=O)C3CCC3)CC2)cc1 (centres undefined)	nt	i	i	nt	nt
O=C(NCc1cccnc1)C1c2ccccc2C(=O)N1Cc1ccco1 (centres undefined)	i	35µM	i	nt	i
SMILES	Giardia FBPA inh	Sm TGR inh	HCMV inh	Pf growth 96h	Pf growth 48h
COc1cc2oc(-c3ccc(O)cc3)cc(=O)c2c(O)c1OC	i	i	-110	10µM	i
S=C(NCc1cccnc1)NCc1cccnc1	i	i	i	10.4µM	i
O=C(c1cccc([N+](=O)[O-])c1)N1CCN(c2cccc(Cl)c2)CC1	i	i	i	?	i
CCOCc1cn(CC(=O)c2ccc(Cl)cc2)c(C)nc1=N	i	i	i	nt	4.1µM
Nc1ccc2cc3[nH]c4cc(N)ccc4c3nc2c1	nt	nt	-98.5	nt	nt
CC(NC(=O)COc1ccc(Br)cc1)C1CCCO1 (centres undefined)	nt	i	i	i	i
Cc1ccnc(NC(=O)C2COc3ccccc3O2)c1 (centres undefined)	i	i	-75	i	i
COc1ccc(NS(=O)(=O)c2ccc(N3CCOCC3)c(NC(=O)c3ccc(OC)cc3)c2)cc1	i	i	?	12µM	i
Cc1ccc(C2C=C(c3ccccc3)Nc3nc(NS(=O)(=O)c4ccc(C)cc4)nn32)cc1 (centres undefined)	nt	i	i	nt	nt
CCc1ccccc1NC(=O)Nc1cc(C(=O)NCc2ccc(C)cc2)ccc1N1CCCC1	nt	i	i	nt	nt
